Reference: ChEMBL document CHEMBL1157539, “Thousands of chemical starting points for antimalarial lead identification” (Nature, 2010)

tested on: Plasmodium falciparum; test: GSK_TCMDC: Inhibition of Plasmodium falciparum 3D7 in whole red blood cells, using parasite LDH activity as an index of growth. Test compounds present at 2uM; assay type: functional

Inhibition, 89%:
COc1ccc(Nc2ncc3c(-c4ccc(NC(=O)c5cccc(C(F)(F)F)c5)cc4)c[nH]c3n2)cc1OC
O=C(Cc1ccccc1)NC(c1ccccc1)c1ccc2cccnc2c1O (stereo not given)

Inhibition, 87%:
COc1cc(NC(=O)Nc2ccc([N+](=O)[O-])cc2OC)c(OC)cc1Cl
CC(C)C(=O)NC(c1ccc(N(C)C)cc1)c1cc(Cl)c2cccnc2c1O (stereo not given)

Inhibition, 98%:
CCCCCC(C)C(C)c1cc(O)c2c(c1)OC(C)(C)CC2(O)c1ccnn1C (stereo not given)
Cc1c(Cc2ccccc2)c(=O)oc2c(C)c3c(cc12)CN(CC(C)c1ccccc1)CO3 (stereo not given)
CCN(CC)CCN(Cc1ccc(-c2ccc(C(F)(F)F)cc2)cc1)C(=O)Cn1c(CCc2cccc(F)c2F)nc(=O)c2ccc(F)cc21.O=C(O)C(O)C(O)C(=O)O

Inhibition, 97%:
CCNc1cc(C(=O)N[C@@H](Cc2ccccc2)[C@H](O)CNC2C3CC4CC(C3)CC2C4)cc(N2CCCCS2(=O)=O)c1.Cl (stereo not given in full)
CC1Cc2ccccc2N1CC(=O)Nc1cc(C(F)(F)F)ccc1-n1cncn1 (stereo not given)
COc1cccc2c(C)cc(NCc3ccc(Cl)cc3)nc12
Cc1nc(C)c(-c2ccc(C(=O)c3ccc(Cl)cc3)cc2)c(O)c1Br
Clc1ccc(-c2ccc(C=NNc3nc(=Nc4ccccc4)[nH]c(=Nc4ccccc4)[nH]3)o2)cc1Cl
CCN(CC)/C(=N/C(=N)Nc1ccc(C)cc1)NCCCCCCN/C(=N\C(=N)Nc1ccc(C)cc1)N(CC)CC

Inhibition, 93%:
COc1cc(-c2[nH]c(-c3ccc(OCCN(C)C)cc3)cc2-c2ccncc2)ccc1Cl.Cl
COc1cc(C(=O)N2N=C(c3c(-c4ccccc4)c4cc(Br)ccc4[nH]c3=O)CC2c2cccc([N+](=O)[O-])c2)cc(OC)c1OC (stereo not given)

Inhibition, 91%:
O=S(=O)(c1cccc(Br)c1)N1CCCCC(c2ccc(C(F)(F)F)cc2)=N1

Inhibition, 92%:
CCn1c(-c2nonc2N)nc2c(-c3cccc(NC(=O)Nc4cccc(C#N)c4)c3)ncc(OCCCN)c21.O=C(O)C(F)(F)F
O=C(/C=C/c1ccc(Cl)c(Cl)c1)NCCCCCN1CCC(NC(=O)c2cc(Cl)ccc2F)CC1
CC(C)(CNCc1cc(Cl)cc(Cl)c1)c1nc(-c2ccnc(N)n2)c(-c2ccc(Cl)c(O)c2)[nH]1.Cl

Inhibition, 100%:
CC(c1cccc(S(=O)(=O)NCc2ccc(Cl)cc2Cl)c1)N1CCC(N2CCCCC2)CC1 (stereo not given)
CN1CCC(C(=O)Nc2cccc(-c3ccc(-c4nc5cc(C(F)(F)F)ccc5[nH]4)cc3)c2)CC1
CS(=O)(=O)c1ccc(CNCc2cccc(-c3cccc(-c4nc5ccccc5[nH]4)c3)c2)cc1.O=C(O)C(F)(F)F
Cc1cccc(C(=O)Nc2ccnc(N3CCC(N(C)Cc4cccc(C#N)c4)CC3)c2)c1.O=C(O)C(F)(F)F
COc1cc(CNc2ccc(N3CCCC3)cc2)cc(Cl)c1OC
COc1ccc(N2CCN(CCCCNC(=O)c3ccc(NC(=O)c4cc(C(F)(F)F)cc(C(F)(F)F)c4)cc3)CC2)cc1OC
O=C(Nc1cccc(-c2ccc(-c3nc4cc(F)ccc4[nH]3)s2)c1)c1cccnc1
NC(=O)C1CCN(Cc2cccc(-c3cccc(-c4nc5cc(C(F)(F)F)ccc5[nH]4)c3)c2)CC1.O=C(O)C(F)(F)F
COc1ccc2cc(-c3nc(-c4c(Cl)cccc4Cl)[nH]c3-c3ccnc(NCCC4CCCN4C)c3)ccc2c1.O=C(O)C(F)(F)F (stereo not given)
O=[N+]([O-])c1cccc(-c2ccc(C=NNc3cc(N4CCCC4)nc(N4CCCC4)n3)o2)c1
O=C(Nc1ccc(Cl)c(Cl)c1)Nc1cc(C(F)(F)F)ccc1Cl
OC(CNCc1ccccc1OCc1ccccc1)c1cc(C(F)(F)F)cc(C(F)(F)F)c1 (stereo not given)
CCOc1ccccc1C(=O)N1CCc2cc3nccc(N4CCN5CCC[C@H]5C4)c3cc21

Inhibition, 99%:
CN1CCC(NCc2ccc(-c3ccc(S(=O)(=O)NCc4ccccc4)cc3)cc2)CC1.O=C(O)C(F)(F)F

Inhibition, 88%:
COc1cc(Cc2cnc(N)nc2N)cc(OC)c1OCCCCC(=O)O.Cl
CC(C)C1C(O)=C(c2ccc3ccccc3c2)C(=O)N1Cc1ccsc1 (stereo not given)
c1ccc(CN2CCN(c3cc(-c4cncc(-c5ccccc5)c4)nc(-c4ccccc4)n3)CC2)cc1
O=C(NCCc1ccc(F)cc1)c1ccc(N2CCN(c3ccncc3)CC2)nc1.O=C(O)C(F)(F)F

Inhibition, 96%:
COc1ccc(NC(=O)CSc2nc(-c3ccccc3Cl)ns2)cc1
COc1c(O)cc2oc(-c3ccc(O)cc3)cc(=O)c2c1O [HISPIDULIN]

Inhibition, 85%:
CCOC(=O)c1c(CCc2ccc(C(F)(F)F)cc2)nc2c(c1-c1ccc(C(=O)N[C@@H](C)c3ccncc3)cc1)C(=O)N1CCC[C@@H]21
